In the supplement of paper PMC3334620:
The full ranking holds about 33,000 sequences; the median of “E-score (-0.5 to 0.5)” is about -0.0014, and the highest 2% start at about 0.25. The sample as a whole holds a higher share of the highest values than the screen did.

Biological target: T1, Cad1 (UniProt P24813)
T1 sequence: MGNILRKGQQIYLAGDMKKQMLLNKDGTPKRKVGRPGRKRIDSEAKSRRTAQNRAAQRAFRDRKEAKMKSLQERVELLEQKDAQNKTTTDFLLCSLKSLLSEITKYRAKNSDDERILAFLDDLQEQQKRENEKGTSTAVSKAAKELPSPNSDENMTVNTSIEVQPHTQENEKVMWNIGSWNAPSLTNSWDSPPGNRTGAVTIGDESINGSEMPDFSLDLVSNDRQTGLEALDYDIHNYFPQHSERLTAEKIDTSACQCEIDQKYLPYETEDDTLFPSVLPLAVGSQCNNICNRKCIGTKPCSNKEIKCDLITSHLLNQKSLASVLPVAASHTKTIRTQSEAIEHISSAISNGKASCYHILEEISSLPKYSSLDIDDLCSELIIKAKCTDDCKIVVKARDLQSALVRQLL
Assay: PBM E-score (8-mer binding enrichment) (E-score (-0.5 to 0.5)); higher = stronger / more preferred TF binding
Settings: protein concentration: 100 nM; construct: GST-full length
Description: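 Universal 'all 10-mer' protein binding microarrays (Agilent AMADID 015681) probed with GST-tagged S. cerevisiae TFs (full-length or DBD) made by in vitro transcription/translation (PURExpress), about 100-200 nM. Bound TF was detected with fluorescent anti-GST. Each ungapped 8-mer (which stands for itself and its reverse complement) is scored by the PBM enrichment score (E-score), a modified Wilcoxon-Mann-Whitney statistic from -0.5 to +0.5, computed with the Universal PBM Analysis Suite. Scale: above 0.35 generally sequence-specific binding.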

In order of falling “PBM E-score” value:
1. CTTAATAA  0.383
2. AGCGCTTA  0.336
3. ATGTAATA  0.334
4. GATTTATA  0.319
5. AATCATGA  0.317
6. AATTTGTC  0.31
7. TATAATCA  0.31
8. AATAATAA  0.305
9. CTTATTTC  0.304
10. AATATAAG  0.297
11. AATTTTAT  0.295
12. AATATTGC  0.294
13. AGTCAGGC  0.294
14. AATTTATC  0.293
15. CACAGTAA  0.291
16. AATTTTAC  0.282
17. ATGTAATG  0.281
18. AGCGCTAT  0.278
19. TATAATAA  0.278
20. TACGCTGA  0.275
21. TAAGAACA  0.275
22. AGCAATCG  0.27
23. TAACACTA  0.265
24. AATATTTC  0.264
25. AAATCGTG  0.263
26. GTTCATGA  0.262
27. CGCGCTTA  0.262
28. CACGCTCA  0.261
29. AACATAAG  0.261
30. GTATTAGA  0.26
31. CGCGCTAC  0.26
32. AATTTTCC  0.26
33. AAATAGTG  0.258
34. AGCGCTGA  0.258
35. ATGTAACG  0.257
36. CGCGCTAA  0.256
37. AATATTTG  0.255
38. ATTTTATG  0.255
39. AATTTAAT  0.252
40. AATATGTG  0.251
41. AATATAAA  0.251
42. GTAGATAA  0.251
43. CGATCCGA  0.251
44. AATTTTAA  0.249
45. GTTAATAA  0.249
46. AATTTATA  0.241
47. CGCGCTAG  0.238
48. TATATAAA  0.23
49. AATTTATG  0.229
50. ATTTTATA  0.221
51. CGCGCTGA  0.219
52. AATAATCA  0.218
53. AGCAATCA  0.216
54. AATATTTA  0.213
55. AGCGCTAA  0.212
56. CTTCATGA  0.207
57. AATATGTA  0.206
58. AATAATAC  0.205
59. ATTATTTC  0.2
60. CATTTTAC  0.198
61. ATATTAGA  0.197
62. AATTTGTA  0.196
63. GCATCTAA  0.194
64. GTGTAATA  0.194
65. AGCGCTGG  0.191
66. CAACACTA  0.19
67. CACTAAAA  0.19
68. AATATAAT  0.18
69. CGGGTTTC  0.179
70. ATTATTTG  0.175
71. AAATTTAT  0.171
72. AATATGTC  0.17
73. GATAATCA  0.169
74. ATGTAATC  0.168
75. ATGTAACA  0.168
76. CGATCCGC  0.163
77. TATCATGA  0.16
78. TGCGCTAA  0.156
79. GTCTAAGA  0.151
80. CATTTATC  0.15
81. ACATCCCG  0.147
82. CCAAAATA  0.147
83. AATTTTTC  0.145
84. GTGGACTA  0.144
85. GACGAAAC  0.144
86. GATCAAAA  0.144
87. CACGCTGA  0.143
88. CTGTAATA  0.143
89. AGTCAGGA  0.141
90. GGTATCCA  0.135
91. AACATAAC  0.135
92. ATTCATCA  0.132
93. AAATAGTT  0.129
94. GCCATAAA  0.125
95. ATAGATAA  0.125
96. AATTTAAC  0.124
97. GATTTCTA  0.123
98. AGCGCTTC  0.122
99. ATTTTGTC  0.121
100. GAAGAACA  0.121
101. ATTCTCCC  0.115
102. TTAGATAA  0.105
103. AGAAGGTA  0.103
104. GAGAACTA  0.103
105. ACTATTTG  0.101
106. ATCGTAGC  0.0921
107. GACGCTGA  0.0912
108. CAACTGTC  0.0813
109. GCATAGAA  0.0802
110. AATAATAG  0.077
111. TCTAATAA  0.0758
112. AGAATACA  0.0745
113. CACCCGCC  0.0605
114. GAATCGTA  0.0597
115. AAATCGGG  0.0578
116. ACAGGCAA  0.0554
117. TTCGACAA  0.0549
118. GGGTATAC  0.0548
119. CATTGGAA  0.0544
120. TACAGTAA  0.0528
121. AATTTAAG  0.0522
122. GAACACTA  0.0513
123. ATGCGACC  0.0488
124. ATTCATGA  0.0482
125. AATCATGG  0.048
126. TACTAGAA  0.0443
127. CTAGCTTC  0.0393
128. AGCAACCA  0.0389
129. AAGTAATG  0.0383
130. AGAGTGCT  0.0363
131. AGATAGAC  0.0347
132. ATAGTTCA  0.0339
133. GCAAGGCC  0.0338
134. ACGGTACA  0.0323
135. CGCGCTTC  0.0321
136. AACCAAGC  0.03
137. ATTTTTAC  0.0299
138. AAGGCCAT  0.0298
139. AAATCGTC  0.0296
140. AATTTGGG  0.0286
141. ATTTTTCC  0.0266
142. ATCTTACC  0.0255
143. ACTATTGG  0.025
144. ATCGTTAC  0.0243
145. GTACGTGA  0.0217
146. CAAGAACA  0.0216
147. CATTTATA  0.021
148. GATTCCTA  0.0143
149. GGCGACAC  0.0142
150. AATATTGG  0.0135
151. CATATTTC  0.0121
152. CATATAAA  0.0106
153. CATATAAG  0.00934
154. CCCACACA  0.00769
155. CCGAAGAA  0.00754
156. CACATAAG  0.00562
157. GGATCCGA  -0.00022
158. CTTATTTA  -0.00667
159. AACGAGCA  -0.0102
160. CCCTCGAC  -0.0126
161. CTTAATAC  -0.0147
162. AGTACTTA  -0.0184
163. GTTGCAGA  -0.0187
164. CGGGTTTA  -0.0209
165. CATTCGGC  -0.0238
166. AAGCCGGT  -0.024
167. TCAGAGAA  -0.0244
168. GGCGCTAA  -0.0255
169. GACATTCC  -0.0262
170. GATTTTTA  -0.0272
171. AAATCGTA  -0.0277
172. ACTTTCTA  -0.028
173. ATGTAACC  -0.0284
174. CTGAAGTC  -0.0337
175. CACAGTAG  -0.0343
176. CATAATAA  -0.0382
177. CAGCGGCA  -0.0412
178. CGGGTGAC  -0.0446
179. ATCATTGG  -0.0561
180. TACGCTCA  -0.0567
181. CTATTAGA  -0.057
182. CGCGATGC  -0.0576
183. AACGCTCA  -0.0578
184. CGACCGAG  -0.0641
185. AGAAGAAT  -0.0672
186. AGCGCTAC  -0.068
187. GGCGCTTA  -0.0696
188. CACGATGC  -0.0719
189. CTGTTCGA  -0.08
190. CAGGTGCC  -0.0801
191. AACCAGAC  -0.0829
192. GGCGCTGA  -0.0921
193. AAATAGTC  -0.0981
194. ACGGTGAC  -0.102
195. CCAGCCCG  -0.102
196. CTACCTCA  -0.107
197. CATTGAGA  -0.109
198. AAGCAGAG  -0.111
199. CCCTACCG  -0.112
200. AGCTCCGG  -0.115
201. CATATTGC  -0.116
202. CTCACCGA  -0.12
203. CGTCAGGC  -0.125
204. CTCTCCTA  -0.129
205. CAGGTTCA  -0.134
206. AGTCCACA  -0.141
207. TCCTCCCA  -0.144
208. AACGGGAC  -0.148
209. AGAGCCGG  -0.167
210. ACCGTCAC  -0.176
211. TGTAGAAA  -0.18
212. AGGCTACT  -0.196
213. CTCTGAAC  -0.212
214. AGCAATCC  -0.214
215. GGCGCTAC  -0.214
216. CTCCTACC  -0.236
217. CCAGTCGG  -0.238
218. CTTCCATA  -0.244
219. AGCCTACC  -0.282
220. AGAAGGCT  -0.299
221. CAGAGAGG  -0.329
